The values below come from PubChem BioAssay AID1347142 (National Center for Advancing Translational Sciences (NCATS), 2019).

Inconclusive results are not listed. Values without a mark were called inactive. Calls of active or inactive are those of the source. Calls follow the shape of the dose curve; as a rule, active = well fitted inhibition curve with a large enough effect; inconclusive = small, poorly fitted or top-dose-only effect; inactive = no such curve, though single readings can be large or run the other way.
Also: nearly all actives have a fitted effect of over 80% in size.
For activity change, negative = inhibition in this document: 0% is about no effect.
Potency is read from the fitted curve at half-maximal effect.

Chain of N-terminal Xaa-Pro-Lys N-methyltransferase 1 (Homo sapiens) (Q9BV86 whole entry, looked up): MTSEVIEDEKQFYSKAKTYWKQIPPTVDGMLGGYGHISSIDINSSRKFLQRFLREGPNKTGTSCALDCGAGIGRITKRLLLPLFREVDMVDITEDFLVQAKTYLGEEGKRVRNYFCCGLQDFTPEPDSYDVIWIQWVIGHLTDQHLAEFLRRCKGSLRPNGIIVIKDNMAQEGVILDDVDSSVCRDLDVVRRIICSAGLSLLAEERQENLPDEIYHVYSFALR

The target in this experiment is N-terminal Xaa-Pro-Lys N-methyltransferase 1 (Homo sapiens) (UniProt Q9BV86). The experiment is described as follows: qHTS Assay for Inhibitors of N-terminal methyltransferase 1 (NTMT1): ThioGlo3 Assay Confirmatory Screen, Round 1. To be noted: NTMT1 SAHH-coupled ThioGlo3 fluorescence, 30 min; series mostly up to 56.8 µM; activity change, negative = inhibition: at the top concentration. A digest of the protocol:
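Human NTMT1 at 125 nM was preincubated 1 min at room temperature with compounds at various concentrations or 1 uM RCC1-6 control. Substrate mix (100 uM SAM, 10 uM SAHH, 15 uM ThioGlo3) was added, and fluorescence (Ex 340/Em 450 nm) was read at start and after 30 min, normalized to background.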
As to `COc1cc2nc(N3CCCCC3)nc(NC3CC3)c2cc1OC`, the Potency was 24.1 µM (active).

Regarding `Nc1ncnc2c1nc(Cl)n2[C@@H]1O[C@H](CO)[C@@H](O)[C@@H]1O`, the “activity change, negative = inhibition” value is 6.13%.

Consider `Nc1ncnc2c1ncn2[C@@H]1O[C@H](COP(=O)(O)OP(=O)(O)CP(=O)(O)O)[C@@H](O)[C@H]1O`, for which the “activity change, negative = inhibition” value was 3.29%.

Turning to `CCCCC#Cc1nc(NC)c2ncn([C@@H]3O[C@H](CO)[C@@H](O)C3O)c2n1` (stereo partly specified), the Potency was 8.57 µM (active).

On to `COc1cc2c(NC3CCN(C)CC3)nc(N3CCCN(C)CC3)nc2cc1OCCOCCN1CCCC1`, for which the Potency was 27.1 µM (active).

As for `CCN(CC)c1nc(NC2CCN(C)CC2)c2cc(OC)c(OC)cc2n1`, the Potency was 27.1 µM (active).

Regarding `Nc1ncnc2c1ncn2[C@@H]1O[C@H](COP(=O)(O)OP(=O)(O)O)[C@@H](O)[C@H]1O`, the “activity change, negative = inhibition” value was -3.45%.

For the molecule `CCNC(=O)[C@H]1O[C@H](n2cnc3c(N)nc(NCCc4ccc(CCC(=O)O)cc4)nc32)[C@@H](O)[C@@H]1O`, the “activity change, negative = inhibition” value was -29.2%.

For the molecule `Nc1ncnc2c1ncn2[C@@H]1O[C@H](COP(=O)(O)O)[C@@H](O)[C@@H]1O`, the “activity change, negative = inhibition” value is 13.1% [at 27.4 µM].

For the molecule `COc1cc2c(NC3CCN(C4CCCCC4)CC3)nc(N3CCCN(C)CC3)nc2cc1OCCOCCN(C)C`, the Potency was 27.1 µM (active).

With `Cn1cnc2c(ncn2[C@@H]2O[C@H](CO)[C@@H](O)[C@H]2O)c1=N`, the “activity change, negative = inhibition” value is -5.6%.

For the molecule `C=CCNc1nc(NC2CCN(C)CC2)c2cc(OC)c(OC)cc2n1`, the Potency was 27.1 µM (active).

Take `Nc1nc(Nc2ccccc2)nc2c1ncn2[C@@H]1O[C@H](CO)C(O)[C@H]1O` (stereo partly specified): the Potency is 24.1 µM (active).

As to `Nc1ncnc2c1ncn2[C@@H]1O[C@H](CO)[C@@H](O)[C@@H]1O`, the “activity change, negative = inhibition” value is -9.54%.

`COc1cc2c(NC3CCN(C)CC3)nc(N3CCCCC3)nc2cc1OCCOCCN(C)C`: the Potency is 24.1 µM (active).

Regarding `OC[C@H]1O[C@@H](n2cnc3c(NC4CCCC4)ncnc32)[C@H](O)C1O` (stereo partly specified), the “activity change, negative = inhibition” value was -31.9%.

As to `OC[C@@H]1O[C@@H](n2cnc3c(N[C@H]4CCC[C@@H]4O)ncnc32)[C@H](O)[C@H]1O`, the “activity change, negative = inhibition” value is -5.43%.

In the case of `NCCNC(=O)Cc1ccc(NC(=O)Cc2ccc(Nc3ncnc4c3ncn4[C@@H]3O[C@H](CO)[C@@H](O)[C@H]3O)cc2)cc1`, the “activity change, negative = inhibition” value is -1.16%.

With `COc1cc2nc(N3CCCN(C)CC3)nc(N3CCN(C)CC3)c2cc1OC`, the Potency is 8.57 µM (active).

In the case of `OC[C@H]1O[C@@H](n2cnc3c(NCc4ccccc4)ncnc32)[C@H](O)[C@@H]1O`, the “activity change, negative = inhibition” value is -5.53%.

`COc1cc2nc(NC3CCN(Cc4ccccc4)CC3)nc(N3CCCN(C)CC3)c2cc1OC`: the Potency is 24.1 µM (active).

As to `COc1cc2nc(N3CCN(C)CC3)nc(NC(C)C)c2cc1OC`, the Potency is 21.5 µM (active).

With `C[S+](CCC(N)C(=O)O)CC1O[C@@H](n2cnc3c(N)ncnc32)C(O)C1O` (stereo partly specified), the “activity change, negative = inhibition” value was 544%.

In the case of `COc1cc2c(NC3CCN(C4CCCCC4)CC3)nc(N3CCCCCC3)nc2cc1OCCCN1CCCCC1`, the Potency was 24.1 µM (active).

For `COc1cc2nc(N3CCCN(C)CC3)nc(NC3CCN(C)CC3)c2cc1OC`, the Potency was 21.5 µM (active).

Turning to `COc1cc2c(NC3CCN(C)CC3)nc(N3CCCN(C)CC3)nc2cc1OCCN(C)CCN(C)C`, the Potency is 27.1 µM (active).

As to `COc1cc2nc(N3CCCN(C)CC3)nc(NC3CCCCC3)c2cc1OC`, the Potency is 27.1 µM (active).

Take `COc1cc2c(NC3CCN(C(C)C)CC3)nc(N3CCC(N4CCCC4)CC3)nc2cc1OCCCN1CCCCC1`: the Potency is 24.1 µM (active).

Take `OCC1OC(n2cnc3c(NO)ncnc32)C(O)C1O` (stereo unspecified): the Potency was 3.83 µM (active).

As to `CO[C@@H]1[C@@H]2OP(=O)(O)OC[C@H]2O[C@H]1n1c(Sc2ccc(Cl)cc2)nc2c(N)ncnc21`, the “activity change, negative = inhibition” value was -11.6%.

Turning to `Nc1nc2c([nH]c(=O)n2[C@@H]2O[C@H](CO)[C@@H](O)[C@H]2O)c(=O)[nH]1`, the activity change, negative = inhibition was 16.6% [at 6.3 µM].

Turning to `Nc1ncnc2c1ncn2[C@@H]1O[C@H](CO)C[C@@H]1O`, the “activity change, negative = inhibition” value was 14%.

Turning to `CC(C)N(CCCNC(=O)Nc1ccc(C(C)(C)C)cc1)C[C@H]1O[C@@H](n2cc(Br)c3c(N)ncnc32)[C@H](O)[C@@H]1O`, the “activity change, negative = inhibition” value was -1.9%.

For `COc1cc2c(NC3CCN(CC4CCCCC4)CC3)nc(N3CCCCCC3)nc2cc1OCCCN1CCCCC1`, the Potency was 24.1 µM (active).

Consider `COc1cc2nc(N3CCOCC3)nc(NC(C)C)c2cc1OC`, for which the Potency was 24.1 µM (active).

With `COc1cc2nc(N3CC[C@@H](N(C)C)C3)nc(NC3CC3)c2cc1OC`, the “activity change, negative = inhibition” value is 10.7%.
